Measurements: PubChem BioAssay AID1159580 (chemical genetic matrix, 2015)
In all, about 5,500 compounds went through this assay and about 2,000 (36%) were called active. About 18% were inconclusive and are not listed. Cut-off read from the data, not from the text of the source: active = normalized growth mostly below about 0.91 (no sharp cut-off); inconclusive = no clear call, values can overlap the other calls; inactive = mostly above about 0.92. Some of the results follow.

Assay: chemical genetic growth profiling, strain panel (AID 1159580);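 note: tested at 20 µM; growth read once vehicle control cultures reached saturation at 30 °C; 1 = growth at the plate median or of vehicle wells; lower values mean less growth of the strain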
Settings: growth OD

Measured: normalized growth

COc1ccc2c(c1)OC1(O)COc3cc(OC)c(OC)cc3C1=C2 (configuration not stated)
inactive: S. cerevisiae deletion strains, locus YJR075W, strain HOC1, hits give low values 0.956 | S. cerevisiae deletion strains, locus YKL009W, strain mrt4, hits give low values 0.965 | S. cerevisiae deletion strains, locus YKL068W, hits give low values 0.99 | S. cerevisiae deletion strains, locus YKL085W, strain MDH1 (second series), hits give low values 0.98 | S. cerevisiae deletion strains, locus YKL085W, strain MDH1, hits give low values 0.98 | S. cerevisiae deletion strains, locus YKL160W, strain elf1, hits give low values 1 | S. cerevisiae deletion strains, locus YKL190W, strain CNB1, hits give low values 1.01 | S. cerevisiae deletion strains, locus YKR001C, strain vps1, hits give low values 0.949 | S. cerevisiae deletion strains, locus YKR026C, strain gcn3, hits give low values 0.974 | S. cerevisiae deletion strains, locus YKR091W, strain srl3, hits give low values 0.979 | S. cerevisiae deletion strains, locus YLL001W, strain dnm1, hits give low values 0.944 | S. cerevisiae deletion strains, locus YLL026W, hits give low values 0.985 | S. cerevisiae deletion strains, locus YLL041C, strain sdh2, hits give low values 0.987 | S. cerevisiae deletion strains, locus YLR027C, strain aat2, hits give low values 0.985 | S. cerevisiae deletion strains, locus YLR039C, strain RIC1, hits give low values 0.974 | S. cerevisiae deletion strains, locus YLR058C, strain SHM2, hits give low values 1 | S. cerevisiae deletion strains, locus YLR102C, strain apc9, hits give low values 0.99 | S. cerevisiae deletion strains, locus YLR113W, strain HOG1, hits give low values 0.939 | S. cerevisiae deletion strains, locus YLR221C, strain rsa3, hits give low values 0.96 | S. cerevisiae deletion strains, locus YLR258W, strain gsy2, hits give low values 0.986 | S. cerevisiae deletion strains, locus YLR262C, strain YPT6 (second series), hits give low values 0.926 | S. cerevisiae deletion strains, locus YLR262C, strain YPT6, hits give low values 0.961 | S. cerevisiae deletion strains, locus YLR268W, strain sec22, hits give low values 0.96 | S. cerevisiae deletion strains, locus YLR320W, strain mms22, hits give low values 0.925 | S. cerevisiae deletion strains, locus YLR330W, strain CHS5, hits give low values 0.997 | S. cerevisiae deletion strains, locus YLR342W, strain FKS1 (second series), hits give low values 0.91 | S. cerevisiae deletion strains, locus YLR342W, strain FKS1, hits give low values 0.976 | S. cerevisiae deletion strains, locus YLR357W, strain rsc2, hits give low values 0.983 | S. cerevisiae deletion strains, locus YLR370C, strain arc18, hits give low values 0.985 | S. cerevisiae deletion strains, locus YLR371W, strain rom2, hits give low values 0.99 | S. cerevisiae deletion strains, locus YLR384C, strain iki3, hits give low values 0.985 | S. cerevisiae deletion strains, locus YLR418C, strain cdc73, hits give low values 0.955 | S. cerevisiae deletion strains, locus YML016C, strain PPZ1, hits give low values 1.01 | S. cerevisiae deletion strains, locus YML032C, strain rad52, hits give low values 0.957 | S. cerevisiae deletion strains, locus YML120C, strain ndi1, hits give low values 0.989 | S. cerevisiae deletion strains, locus YML124C, strain tub3, hits give low values 0.986 | S. cerevisiae deletion strains, locus YMR058W, strain fet3, hits give low values 0.978 | S. cerevisiae deletion strains, locus YMR078C, strain ctf18, hits give low values 0.98 | S. cerevisiae deletion strains, locus YMR125W, strain sto1, hits give low values 0.985 | S. cerevisiae deletion strains, locus YMR129W, hits give low values 0.977 | S. cerevisiae deletion strains, locus YMR205C, strain PFK2, hits give low values 0.954 | S. cerevisiae deletion strains, locus YMR223W, strain ubp8, hits give low values 0.951 | S. cerevisiae deletion strains, locus YMR231W, strain pep5, hits give low values 0.983 | S. cerevisiae deletion strains, locus YMR263W, strain SAP30, hits give low values 1.01 | S. cerevisiae deletion strains, locus YMR307W, strain GAS1, hits give low values 0.984 | S. cerevisiae deletion strains, locus YNL067W, strain RPL9B, hits give low values 0.998 | S. cerevisiae deletion strains, locus YNL071W, strain lat1, hits give low values 0.945 | S. cerevisiae deletion strains, locus YNL128W, strain TEP1, hits give low values 1.02 | S. cerevisiae deletion strains, locus YNL153C, strain GIM3, hits give low values 1.03 | S. cerevisiae deletion strains, locus YNL183C, strain NPR1, hits give low values 0.892 | S. cerevisiae deletion strains, locus YNL209W, strain ssb2, hits give low values 0.993 | S. cerevisiae deletion strains, locus YNL233W, strain BNI4, hits give low values 0.971 | S. cerevisiae deletion strains, locus YNL248C, strain rpa49, hits give low values 0.996 | S. cerevisiae deletion strains, locus YNL250W, strain rad50, hits give low values 0.998 | S. cerevisiae deletion strains, locus YNL271C, strain bni1, hits give low values 0.98 | S. cerevisiae deletion strains, locus YNL298W, strain CLA4, hits give low values 0.98 | S. cerevisiae deletion strains, locus YNL322C, strain KRE1 (second series), hits give low values 0.991 | S. cerevisiae deletion strains, locus YNL322C, strain KRE1, hits give low values 1 | S. cerevisiae deletion strains, locus YNR049C, strain mso1, hits give low values 0.992 | S. cerevisiae deletion strains, locus YNR052C, strain pop2, hits give low values 0.98 | S. cerevisiae deletion strains, locus YOL006C, strain TOP1, hits give low values 0.945 | S. cerevisiae deletion strains, locus YOL012C, strain htz1 0.969 | S. cerevisiae deletion strains, locus YOL147C, strain pex11, hits give low values 0.986 | S. cerevisiae deletion strains, locus YOR001W, strain rrp6, hits give low values 0.915 | S. cerevisiae deletion strains, locus YOR061W, strain CKA2, hits give low values 1.01 | S. cerevisiae deletion strains, locus YOR069W, strain VPS5, hits give low values 1.01 | S. cerevisiae deletion strains, locus YOR070C, strain gyp1, hits give low values 0.985 | S. cerevisiae deletion strains, locus YOR080W, strain dia2, hits give low values 0.97 | S. cerevisiae deletion strains, locus YOR083W, strain WHI5, hits give low values 0.982 | S. cerevisiae deletion strains, locus YOR106W, strain vam3, hits give low values 0.995 | S. cerevisiae deletion strains, locus YOR136W, strain idh2, hits give low values 0.975 | S. cerevisiae deletion strains, locus YOR144C, strain elg1, hits give low values 0.987 | S. cerevisiae deletion strains, locus YOR184W, strain ser1, hits give low values 0.899 | S. cerevisiae deletion strains, locus YOR231W, strain MKK1, hits give low values 0.92 | S. cerevisiae deletion strains, locus YOR265W, strain rbl2, hits give low values 0.982 | S. cerevisiae deletion strains, locus YOR270C, strain vph1, hits give low values 0.904 | S. cerevisiae deletion strains, locus YOR290C, strain snf2, hits give low values 0.998 | S. cerevisiae deletion strains, locus YOR316C, strain cot1, hits give low values 0.996 | S. cerevisiae deletion strains, locus YPL051W, strain arl3, hits give low values 0.949 | S. cerevisiae deletion strains, locus YPL055C, strain LGE1, hits give low values 1.02 | S. cerevisiae deletion strains, locus YPL078C, strain atp4, hits give low values 0.999 | S. cerevisiae deletion strains, locus YPL106C, strain sse1, hits give low values 0.991 | S. cerevisiae deletion strains, locus YPL240C, strain hsp82, hits give low values 0.988 | S. cerevisiae deletion strains, locus YPL241C, strain CIN2, hits give low values 1 | S. cerevisiae deletion strains, locus YPL256C, strain CLN2, hits give low values 0.902 | S. cerevisiae deletion strains, locus YPR119W, strain clb2, hits give low values 0.983 | S. cerevisiae deletion strains, locus YPR141C, strain kar3, hits give low values 0.994 | S. cerevisiae deletion strains, locus YPR163C, strain tif3, hits give low values 0.983 | S. cerevisiae deletion strains, locus YPR167C, strain met16, hits give low values 0.984 | S. cerevisiae deletion strains, strain wtn01, hits give low values 0.981 | S. cerevisiae strains, strain wild type, hits give low values 0.987
active: S. cerevisiae deletion strains, locus YNL307C, strain MCK1, hits give low values 0.848
